According to PubChem BioAssay (Tox21):
Results filed as inconclusive are left out. Activity calls are given as the source filed them. Unless noted, calls come from the whole dose curve; as a rule, active = well fitted curve in the direction sought with a large enough effect in the repeat runs; inconclusive = weak or mixed curves; inactive = no such curve, though single readings can be large; an effect the other way counts as inactive or inconclusive.

How the values were obtained:
[1] = qHTS assay to identify small molecule antagonists of the retinoid-related orphan receptor gamma (ROR-gamma) signaling pathway - cell viability counter screen (AID 1159520); note: % is set by controls: 0 for no effect and ±100 for the full control effect; nearly all actives have a fitted effect of over 50% in size
In short: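 Tet-on ROR gamma CHO cells (1,000/well) were plated 4 hr, given compounds in DMSO for 2 hr at 37 C, then induced with 1 uM final doxycycline for 16 hr. Viability was read as ATP by CellTiter-Glo luminescence after 30 min.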

[2] = qHTS assay to identify small molecule agonists of the AP-1 signaling pathway (AID 1159526; calls by dose curve; note: % is set by controls: 0 for no effect and ±100 for the full control effect)
[3] = biological target: Retinoic acid receptor RXR-alpha (Homo sapiens) (UniProt P19793); experiment: qHTS assay to identify small molecule agonists of the RXR signaling pathway (AID 1159527; calls by dose curve; note: % is set by controls: 0 for no effect and ±100 for the full control effect; nearly all actives have a fitted effect of over 35% in size)
In short: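 16 hr incubation of compound-treated RXR-alpha-UAS-bla HEK 293T cells (2% charcoal-stripped FBS, 37 C) preceded a 2 hr room-temperature LiveBLAzer FRET substrate step and blue/green fluorescence measurement.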

[4] = qHTS assay to identify small molecule agonists of the RXR signaling pathway - cell viability counter screen (AID 1159529); note: nearly all actives have a fitted effect of over 50% in size; note: potency is the fitted concentration of half-maximal effect
In short: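 In this parallel viability measure, GeneBLAzer RXR-alpha HEK 293T cells (2% charcoal-stripped FBS) were given a 5 hr preincubation, treated with compounds 16 hr at 37 C, and read by CellTiter-Glo luminescence.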

[5] = qHTS assay to identify small molecule antagonists of the retinoid acid receptor (RAR) signaling pathway - cell viability counter screen (AID 1159551); note: nearly all actives have a fitted effect of over 35% in size; note: potency is the fitted concentration of half-maximal effect
In short: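 Cytotoxicity counter screen: ATP content quantified by CellTiter-Glo luminescence in C3RL4 cells treated 6 hr at 37 C with compound and retinol (1 uM final). Cells plated at 1,000/well and cultured overnight before dosing.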

[6] = qHTS assay to identify small molecule antagonists of the retinoic acid receptor (RAR) signaling pathway (AID 1159552; note: nearly all actives have a fitted effect of over 50% in size; note: potency is the fitted concentration of half-maximal effect)
In short: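 C3RL4 RARE-luc cells, overnight plating; retinol 1 uM final added right after compound; 6 hr 37 C; luciferase read at 30 min RT.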

[7] = qHTS assay to identify small molecule agonists of the peroxisome proliferator-activated receptor delta (PPARd) signaling pathway - cell viability counter screen (AID 743211); note: potency is the fitted concentration of half-maximal effect; nearly all actives have a fitted effect of over 55% in size
In short: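 qHTS cell viability: PPARd-bla HEK293H; 17 h cpd, 37C; CellTiter-Glo, luminescence at 30 min RT.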

[8] = biological target: Peroxisome proliferator-activated receptor delta (Homo sapiens) (UniProt Q03181); experiment: qHTS assay to identify small molecule agonists of the peroxisome proliferator-activated receptor delta (PPARd) signaling pathway (AID 743212; calls by dose curve; note: % is set by controls: 0 for no effect and ±100 for the full control effect)
In short: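 Cells expressing a UAS-driven beta-lactamase reporter (PPARd-bla HEK293H) were given test compounds after a 5 h settle and kept at 37 C. Reporter activity was then measured as FRET fluorescence using LiveBLAzer B/G substrate.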

[9] = qHTS assay to identify small molecule antagonists of the peroxisome proliferator-activated receptor delta (PPARd) signaling pathway - cell viability counter screen (AID 743213); note: potency is the fitted concentration of half-maximal effect; nearly all actives have a fitted effect of over 50% in size
In short: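 HEK293H PPARd UAS-bla cells, 5 h pre-incubation, compound + L165041 300 nM final, 17 h 37 C; B/G FRET substrate 2 h RT; then CellTiter-Glo 30 min RT, luminescence.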

[10] = qHTS assay to identify small molecule agonists of the farnesoid-X-receptor (FXR) signaling pathway - cell viability counter screen (AID 743218); note: nearly all actives have a fitted effect of over 45% in size; note: potency is the fitted concentration of half-maximal effect
In short: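 Viability counter screen in the same wells: CellTiter-Glo luminescence, 30 min room-temperature incubation, measured after the beta-lactamase read. Cells were GeneBLAzer FXR-UAS-bla HEK 293T, compound-treated 16 h at 37C.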

[11] = biological target: Vitamin D3 receptor (Homo sapiens) (UniProt P11473); experiment: qHTS assay to identify small molecule antagonists of the vitamin D receptor (VDR) signaling pathway (AID 743223; active = well fitted inhibition curve with a large enough effect in the signal ratio in the repeat runs, not every such curve was filed as active; the % refers to the signal ratio; note: % is set by controls: 0 for no effect and ±100 for the full control effect)
In short: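 Reporter line VDR-bla; stimulus 1alpha,25-(OH)2 vitamin D3, 3 nM final; compound co-addition, 16 h 37C/5% CO2; LiveBLAzer B/G substrate 2 h RT; fluorescence intensity.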

[12] = qHTS assay to identify small molecule agonists of the vitamin D receptor (VDR) signaling pathway - cell viability counter screen (AID 743224)
In short: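 Counter screen run in the same wells as the VDR-bla reporter assay: CellTiter-Glo luminescence, 30 min at room temperature, after 16 h compound treatment at 37C of cells pre-plated for 4 h.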

[13] = qHTS assay to identify small molecule antagonists of the vitamin D receptor (VDR) signaling pathway - cell viability counter screen (AID 743225); note: nearly all actives have a fitted effect of over 50% in size; note: potency is the fitted concentration of half-maximal effect
In short: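 Parallel cytotoxicity test: VDR-UAS-bla HEK 293T, 3 nM (final) 1-alpha,25-dihydroxyvitamin D3 with test compound, 16 h, 37C. Endpoint is CellTiter-Glo luminescence in the same wells.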

[14] = biological target: Nuclear receptor ROR-gamma (Homo sapiens) (UniProt P51449); experiment: qHTS assay to identify small molecule antagonists of the retinoid-related orphan receptor gamma (ROR-gamma) signaling pathway (AID 1159521; note: nearly all actives have a fitted effect of over 50% in size; note: potency is the fitted concentration of half-maximal effect)
In short: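 Decreased RORE-driven luciferase luminescence indicates antagonism. Tet-on RORγ CHO cells received compound, then 1 uM final doxycycline 2 h later; signal read after 16 h incubation.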

[15] = qHTS assay to identify small molecule agonists of the retinoic acid receptor (RAR) signaling pathway (AID 1159553); note: % is set by controls: 0 for no effect and ±100 for the full control effect
In short: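 Luminescence was measured 30 min after luciferase reagent addition at room temperature. Before that, C3RL4 reporter cells (1,000 per well, plated overnight) were treated with compound for 6 hr at 37 C and 5% CO2.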

[16] = qHTS assay to identify small molecule agonists of the AP-1 signaling pathway - cell viability counter screen (AID 1159525; calls by dose curve; note: nearly all actives have a fitted effect of over 55% in size)
In short: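 Each titration point was normalised to DMSO and tetra n-octyl ammonium bromide controls. The read was Cell Titer Glo luminescence after 30 min at RT, following 5 h compound exposure of ME-180 AP-1-bla cells at 37 °C.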

[17] = biological target: Peroxisome proliferator-activated receptor delta (Homo sapiens) (UniProt Q03181); experiment: qHTS assay to identify small molecule antagonists of the peroxisome proliferator-activated receptor delta (PPARd) signaling pathway (AID 743215; active = well fitted inhibition curve with a large enough effect in the signal ratio in the repeat runs, not every such curve was filed as active; the % refers to the signal ratio)
In short: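 Agonist L165041 (300 nM final) added with compound to PPARd-bla HEK293H UAS-bla reporter cells; 17 h incubation at 37 C. Read-out: LiveBLAzer FRET substrate, 2 h at room temperature, fluorescence intensity.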

[18] = biological target: Bile acid receptor (Homo sapiens) (UniProt Q96RI1); experiment: qHTS assay to identify small molecule agonists of the farnesoid-X-receptor (FXR) signaling pathway (AID 743220; active = well fitted activation curve with a large enough effect in the signal ratio in the repeat runs, not every such curve was filed as active; the % refers to the signal ratio; note: % is set by controls: 0 for no effect and ±100 for the full control effect)
In short: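 FXR-UAS-bla HEK 293T cells carrying a UAS-driven beta-lactamase reporter were plated for 5 h at 37C/5% CO2, then exposed to DMSO-dissolved Tox21 10K compounds for 16 h at 37C. A LiveBLAzer B/G FRET substrate was loaded for 2 h at room temperature before fluorescence reading.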

[19] = qHTS assay to identify small molecule antagonists of the farnesoid-X-receptor (FXR) signaling pathway - cell viability counter screen (AID 743221; active = well fitted cell-killing curve with a large enough effect in the repeat runs, not every such curve was filed as active)
In short: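 After a 5 h settling period, FXR-bla HEK 293T cells receive compound and chenodeoxycholic acid (50 uM final) and incubate 16 h at 37 C; CellTiter-Glo luminescence, read after 30 min at room temperature, reports cell viability.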

[20] = biological target: Bile acid receptor (Homo sapiens) (UniProt Q96RI1); experiment: qHTS assay to identify small molecule antagonists of the farnesoid-X-receptor (FXR) signaling pathway (AID 743217; active = well fitted inhibition curve with a large enough effect in the signal ratio in the repeat runs, not every such curve was filed as active; the % refers to the signal ratio; note: % is set by controls: 0 for no effect and ±100 for the full control effect)
In short: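 Antagonist mode: chenodeoxycholic acid at 50 uM final stimulates a UAS-driven beta-lactamase reporter in HEK 293T FXR-bla cells during 16 h, 37C compound exposure. Read-out is FRET substrate fluorescence after 2 h at room temperature.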

Chain of Retinoic acid receptor RXR-alpha (Homo sapiens) (P19793 whole entry, looked up): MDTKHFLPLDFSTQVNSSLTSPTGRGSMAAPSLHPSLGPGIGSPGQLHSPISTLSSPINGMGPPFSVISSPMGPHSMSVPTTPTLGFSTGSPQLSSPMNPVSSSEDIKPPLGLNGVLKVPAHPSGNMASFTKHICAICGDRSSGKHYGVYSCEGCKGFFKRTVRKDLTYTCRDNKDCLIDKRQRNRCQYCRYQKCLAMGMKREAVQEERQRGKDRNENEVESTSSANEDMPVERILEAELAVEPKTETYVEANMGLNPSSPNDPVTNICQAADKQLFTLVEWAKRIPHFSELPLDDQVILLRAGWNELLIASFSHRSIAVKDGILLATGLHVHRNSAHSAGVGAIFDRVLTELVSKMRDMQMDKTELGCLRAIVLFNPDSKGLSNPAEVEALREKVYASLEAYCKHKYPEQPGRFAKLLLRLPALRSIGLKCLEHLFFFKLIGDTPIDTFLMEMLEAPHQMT
Chain of Peroxisome proliferator-activated receptor delta (Homo sapiens) (Q03181 whole entry, looked up): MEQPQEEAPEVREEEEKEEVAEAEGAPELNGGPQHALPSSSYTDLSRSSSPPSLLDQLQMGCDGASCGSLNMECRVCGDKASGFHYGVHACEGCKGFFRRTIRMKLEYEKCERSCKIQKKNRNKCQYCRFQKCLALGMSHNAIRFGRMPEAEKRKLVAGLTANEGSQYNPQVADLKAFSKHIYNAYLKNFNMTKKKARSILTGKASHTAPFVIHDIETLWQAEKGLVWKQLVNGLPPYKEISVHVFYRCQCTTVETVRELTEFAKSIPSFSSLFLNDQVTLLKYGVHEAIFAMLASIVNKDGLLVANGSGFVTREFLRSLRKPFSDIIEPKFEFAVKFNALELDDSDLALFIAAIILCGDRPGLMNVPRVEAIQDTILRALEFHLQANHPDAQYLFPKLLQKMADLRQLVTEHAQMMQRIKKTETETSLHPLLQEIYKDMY
Chain of Bile acid receptor (Homo sapiens) (Q96RI1 whole entry, looked up): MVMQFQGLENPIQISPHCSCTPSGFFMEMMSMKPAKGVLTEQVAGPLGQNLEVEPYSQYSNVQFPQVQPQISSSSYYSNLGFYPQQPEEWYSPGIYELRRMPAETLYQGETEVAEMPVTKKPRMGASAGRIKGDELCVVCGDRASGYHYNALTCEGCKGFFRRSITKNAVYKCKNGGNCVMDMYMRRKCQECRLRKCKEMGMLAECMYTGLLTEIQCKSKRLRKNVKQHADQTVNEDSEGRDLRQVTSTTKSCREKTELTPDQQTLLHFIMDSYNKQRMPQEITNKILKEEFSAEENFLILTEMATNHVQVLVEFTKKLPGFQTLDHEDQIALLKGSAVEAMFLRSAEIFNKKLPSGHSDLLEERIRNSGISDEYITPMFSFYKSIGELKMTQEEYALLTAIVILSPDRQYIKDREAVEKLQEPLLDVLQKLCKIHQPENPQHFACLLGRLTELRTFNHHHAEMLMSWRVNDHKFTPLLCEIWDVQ
Chain of Vitamin D3 receptor (Homo sapiens) (P11473 whole entry, looked up): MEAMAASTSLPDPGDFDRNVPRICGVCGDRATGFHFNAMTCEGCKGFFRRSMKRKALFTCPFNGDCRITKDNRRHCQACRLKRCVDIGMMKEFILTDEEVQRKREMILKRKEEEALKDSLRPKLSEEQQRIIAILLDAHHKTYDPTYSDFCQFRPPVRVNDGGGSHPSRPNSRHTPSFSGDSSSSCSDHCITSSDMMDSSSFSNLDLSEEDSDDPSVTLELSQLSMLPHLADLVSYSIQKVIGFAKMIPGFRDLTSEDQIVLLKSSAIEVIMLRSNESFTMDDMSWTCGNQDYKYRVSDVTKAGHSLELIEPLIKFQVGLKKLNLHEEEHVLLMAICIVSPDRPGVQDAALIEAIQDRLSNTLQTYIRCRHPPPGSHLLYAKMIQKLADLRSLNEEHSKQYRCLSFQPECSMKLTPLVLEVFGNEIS

COC(=O)c1ccc([N+](=O)[O-])cc1
inactive: Potency [1] | Potency [2] | Potency [3] | Potency [4] | Potency [5] | Potency [6]

CCCCCCCCCCCCCCCCCCNC(=O)OC1CCN(C(=O)OC[C@H](COC(=O)N(Cc2cccc[n+]2CC)C(=O)c2ccccc2OC)OC)CC1
active: Potency [7] 10.6 µM | Potency [9] 33.5 µM | Potency [10] 26.6 µM | Potency [12] 26.6 µM | Potency [13] 21.3 µM | Potency [14] 29.8 µM | Potency [4] 23.9 µM | Potency [6] 26.6 µM
inactive: outcome [8] | Potency [11] | Potency [15]

CCCC(=O)c1cc(O)c(O)cc1O
inactive: Potency [16] | Potency [4]

CN(C/C=C/c1ccccc1)Cc1cccc2ccccc12
inactive: outcome [8] | Potency [17] | outcome [18] | Potency [19] | Potency [1]
active: Potency [12] 26.6 µM | Potency [4] 13.4 µM | Potency [5] 26.6 µM

Oc1cccc2c(O)cccc12
active: Potency [14] 68.6 µM
inactive: Potency [3] | Potency [5]

CCSCC
inactive: Potency [20] | Potency [10] | Potency [19] | Potency [13] | Potency [1] | Potency [2] | Potency [4] | Potency [5]

C=CCc1cc(S(=O)(=O)c2ccc(O)c(CC=C)c2)ccc1O
active: Potency [7] 43.6 µM | Potency [6] 54.5 µM
inactive: Potency [19] | Potency [11] | Potency [13] | Potency [1] | Potency [4] | Potency [5] | Potency [15]

O=C1Cc2ccccc2C1
inactive: Potency [6]

CCCCC/C=C\C=C\C(=O)OCC
active: Potency [12] 40.5 µM | Potency [14] 56.8 µM | Potency [4] 45.5 µM
inactive: outcome [18] | Potency [13] | Potency [5]

CC/C=C\C/C=C\C/C=C\CCCCCCCC(=O)OC
inactive: Potency [16] | Potency [2] | Potency [5] | Potency [6]

O=C(O)C[C@H](O)C[C@H](O)/C=C/c1c(C2CC2)nc2ccccc2c1-c1ccc(F)cc1
inactive: viability change, negative = cytotoxic [16] 2.51% [at 15.8 µM] | activation [2] 4.12% [at 15.8 µM] | activation [3] -9.56% [at 15.8 µM] | activity change, negative = cytotoxicity [5] 1.42% [at 19 µM]

CCN(CC)c1ccc2c(c1)Oc1cc(N(CC)CC)ccc1C21OC(=O)c2ccccc21
active: Potency [5] 11.9 µM
inactive: Potency [14] | Potency [16] | Potency [6]
